Bioassay records deposited in PubChem by National Center for Advancing Translational Sciences (NCATS).
NS1 inh = inhibitors of influenza NS1 protein function | 270,000 compounds, 0.4% hits | Potency, µM (titrated, usually from 46.1 µM), inactives show at the highest dose activity, positive = more growth; calls by dose curve; further: actives are rising curves; nearly all actives have a fitted effect of over 50% in size
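Compounds were scored for reversing the slow growth caused by influenza A NS1 in S. cerevisiae, measured by optical density at 600 nm. Assay medium contained 2% galactose at pH 6.0; NS1-free yeast of the same strain were the positive control.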
TbPYK inhibitor = inhibitors of Trypanosoma brucei pyruvate kinase; Potency, µM (top dose mostly 76.8 µM), without a hit: top-dose activity, negative = inhibition, actives largely listed as inhibitors; 410,000 compounds, 0.12% hits; TbPYK enzyme, Kinase-Glo Plus ATP luminescence, 45 min; AID 624173; further: on the % scale 0 is the no-effect control and ±100 the full control effect; nearly all actives have a fitted effect of over 50% in size
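Luminescence from Kinase-Glo Plus, added after a 45-minute room-temperature reaction, served as the end-point read-out. The enzyme and substrate were preincubated with compound before ADP (130 uM final) initiated turnover. Concentration-effect curves came from normalized qHTS data.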
RE007 growth inh = less growth of the S. pombe RE007 Vpr strain; Potency, µM (series often up to 92.2 µM), for inactives: at the highest dose activity change, negative = less growth, hits mostly inhibitors; 360,000 compounds, 0.21% hits; S. pombe RE007 Vpr strain, BacTiter-Glo ATP luminescence, 24 h; active means well fitted falling curve with a large enough effect; inconclusive means small, poorly fitted or top-dose-only effect; inactive means no such curve, though single readings can be large or run the other way; further: on the % scale 0 is the no-effect control and ±100 the full control effect; nearly all actives have a fitted effect of over 50% in size
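Fission yeast RE007 carrying one integrated HIV-1 vpr copy, seeded at OD 0.01 in PMG+AL medium with 23 nL pinned compound. Grown 24 h at 30 degrees; viability read by BacTiter-Glo luminescence after 5 min.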
SARS PLpro yeast = blocks SARS-CoV papain-like protease in a yeast assay | S. cerevisiae expressing SARS-CoV PLpro, growth rescue | Potency, µM (titrated, usually from 32.9 µM), without a hit: at the highest dose activity, positive = growth rescue, hits mostly activators | 330,000 compounds, 0.19% hits | AID 485353; calls by dose curve; further: 0% is about no effect; nearly all actives have a fitted effect of over 55% in size
Sm TGR block = inhibitors of Schistosoma mansoni thioredoxin glutathione reductase | Q962Y6 | purified TGR, DTNB reduction, TNB absorbance 405 nm | Potency, µM (doses to about 114 µM), inactives show at the top dose activity change, negative = inhibition, hits mostly inhibitors | 360,000 compounds, 3% hits | AID 485364; further: on the % scale 0 is the no-effect control and ±100 the full control effect; nearly all actives have a fitted effect of over 60% in size
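TGR 20 nM + NADPH 100 uM (dispensed conc.), cpd preinc 15 min RT; start with NADPH (500 uM addition) then DTNB (15 mM addition). Kinetic TNB absorbance, 405 nm filter. Four-parameter Hill fit across titration.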
LmPK inhibitor = inhibitors of Leishmania mexicana pyruvate kinase | 290,000 compounds, 0.37% hits | AID 1721 | Potency, µM (top dose mostly 57.5 µM), for inactives: top-dose activity change, negative = inhibition, hits mostly inhibitors | purified LmPK, Kinase-Glo ATP luminescence, 1 h; further: on the % scale 0 is the no-effect control and ±100 the full control effect
Target sequence (Q27686 whole entry, looked up): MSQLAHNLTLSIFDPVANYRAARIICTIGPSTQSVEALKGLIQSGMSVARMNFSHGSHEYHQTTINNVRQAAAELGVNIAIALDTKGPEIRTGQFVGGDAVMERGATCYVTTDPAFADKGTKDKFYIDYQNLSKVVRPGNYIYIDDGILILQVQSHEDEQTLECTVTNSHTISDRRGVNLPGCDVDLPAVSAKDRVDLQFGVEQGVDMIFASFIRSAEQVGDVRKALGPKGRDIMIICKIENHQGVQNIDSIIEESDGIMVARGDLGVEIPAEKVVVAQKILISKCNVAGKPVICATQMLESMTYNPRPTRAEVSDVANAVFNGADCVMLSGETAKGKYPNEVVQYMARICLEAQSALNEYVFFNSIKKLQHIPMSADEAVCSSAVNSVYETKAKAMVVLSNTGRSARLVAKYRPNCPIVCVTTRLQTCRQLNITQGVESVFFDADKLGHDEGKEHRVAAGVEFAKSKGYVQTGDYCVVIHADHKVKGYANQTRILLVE
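Screened at intermediate enzyme activity to detect both inhibitors and activators: LmPK at 0.1 nM, with a 0.5 nM enzyme column as activation reference. PEP 0.5 mM, ADP 0.1 mM; ATP detected by luminescence after 1 h.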
The depositor's hits bear a star; ? = inconclusive; / = no result given; [ ] = remark or other dose. Shown are actives, neighbours in structure and some others; about 3.3% of the full set was active somewhere. Unless noted, the call rests on the fitted dose curve; in most records, active means well fitted curve in the direction sought with a large enough effect; inconclusive means small, poorly fitted or top-dose-only effect, or another doubt; inactive means no such curve, though single readings can be large; an effect the other way counts as inactive or inconclusive. Potency means the concentration at half of the fitted maximal effect.

SMILES | NS1 inh | TbPYK inhibitor | RE007 growth inh | SARS PLpro yeast | Sm TGR block | LmPK inhibitor
CCOP(=O)(OCC)C(NC(=O)Cc1ccccc1)C(Cl)(Cl)Cl (configuration not stated) | / | 4% | -5% | 0% | 2% | 4%
CCc1ccc(NC(=O)CSc2ccc(-c3ccco3)nn2)cc1 | / | -11% | -3% | -2% | 20µM* | -2%
O=C(Nc1ccc(Cl)cc1)Nc1ccccc1Sc1ncc([N+](=O)[O-])s1 | -43% | -28% | -24% | -10% | 4.5µM* | 3%
CCc1cccc(NC(=O)CCN2C(=O)c3ccccc3Sc3ncccc32)c1 | / | -2% | / | / | 45µM* | /
Cc1ccc2c(C(=O)CCl)c(C)[nH]c2c1 | -53% | -10% | 1% | 2% | 1.4µM* | -1%
Cc1cc(/C=N/Nc2ccc([N+](=O)[O-])cn2)c(C)n1-c1ccc(C(=O)O)cc1 | / | -16% | 13% | 0% | 35µM* | 3%
CCN(CC)S(=O)(=O)c1ccc(C(=O)NCCSc2c(-c3ccc(C)cc3)[nH]c3ccccc23)cc1 | / | 2% | / | / | 8% | /
CC(c1ccccc1)C1C(C#N)=C(N)OC2=C1C(=O)CC(C)(C)C2 (configuration not stated) | -43% | / | 17%[3.69 µM] | -1% | -26% | 0%
OCC#Cc1ncc(C(F)(F)F)cc1Cl | / | -10% | -16% | -6% | 45µM* | 0%
O=S(=O)(NCc1ccccn1)c1cccc2cccnc12 | 1% | / | / | / | / | /
CC1(C)CC(=O)C(C=Nc2ccccc2C(=O)O)=C(O)C1 | 0% | 1% | 11% | -4% | 7% | 2%
Cc1ccccc1NC(=O)C1CCN(S(=O)(=O)c2c(C)noc2/C=C/c2ccco2)CC1 | / | 1% | / | / | -35% | /
Cc1noc(NS(=O)(=O)c2ccc(NC(=O)C(C)C)cc2)c1C | -6% | 2% | 3% | 3% | 25µM* | -6%
COc1cccc(CN2CCN(S(=O)(=O)c3ccc(Br)cc3)CC2)c1 | -35% | 0% | -6% | 4% | 1% | 3%
CC(=O)Oc1ccc(C(=O)[C@H]2[C@H]3C(=O)N(c4ccc(C)cc4)C(=O)[C@H]3[C@@H]3C=CC=NN32)cc1 | ? | -11% | 11% | -8% | ? | -2%
CC1(C)CC(=O)C2=C(C1)OC(N)=C(C#N)C2C#Cc1ccccc1 (configuration not stated) | -12% | -21% | 5.6µM* | -37% | 1.6µM* | 3%
CN1C(=O)CC(N2CCN(CCN=CC3=C(O)CC(C)(C)CC3=O)CC2)C1=O (configuration not stated) | -45% | -5% | -17% | 1% | 0% | -2%
CC(CC1C(C#N)=C(N)OC2=C1C(=O)CCC2)c1ccccc1 (configuration not stated) | -8% | -5% | 0% | 2% | 1.3µM* | 1%
CC(=O)NC(c1ccco1)c1cc(Cl)c2ccccc2c1O (configuration not stated) | / | 2% | / | -14% | 63µM* | /
COc1cccc(NC(=O)Nc2ccc3nc(N4CCN(C)CC4)cc(C)c3c2)c1 | / | -10% | / | / | -1% | /
COc1ccc(C(NC(=O)/C=C/c2ccco2)c2ccc(OC)cc2)cc1 | 16% | -17% | 9% | 2% | 10µM* | 1%
Cc1ccc(NC(=O)CCC(=O)OCC(=O)c2ccc(Oc3ccc([N+](=O)[O-])cc3)cc2)cc1C | -17% | -19% | 1% | 3% | -24% | 1%
CC(C)(C)OC(=O)NCC12C=CC(O1)C1C(=O)N(Cc3ccccc3)C(=O)C12 (configuration not stated) | 6% | -2% | 45µM* | -95% | 8.9µM* | -3%
COC(=O)C1C=C2c3cccc4[nH]cc(c34)CC2N(C)C1 (configuration not stated) | 15% | / | / | -1% | 10µM* | -1%
C[C@]12CCC3C(CCC4=CC(=O)CC[C@@H]43)C1CCC2O (some centres not stated) | / | 14% | / | / | / | /
SMILES | NS1 inh | TbPYK inhibitor | RE007 growth inh | SARS PLpro yeast | Sm TGR block | LmPK inhibitor
Cn1nnc2c(N3CCCCC3)ncnc21 | / | -4% | / | / | 57% | /
CN1CC(=O)N(CC(=O)N2N=C(c3ccc(Cl)cc3)CC2c2ccco2)C1=O (configuration not stated) | / | 1% | -4% | 1% | 22µM* | 0%[11.5 µM]
Cc1cc(C)cc(N=c2c([N+](=O)[O-])nn(-c3ccc4c(c3)OCCO4)n2O)c1 | / | 1% | 3% | -1% | 3% | 0%
Cc1cc(OCCCn2c(CCNC(=O)C3CCCCC3)nc3ccccc32)ccc1Cl | / | -1% | / | / | -5% | /
COC(=O)C(O)(c1ccc(NC(=O)Oc2ccccc2)cc1)C(F)(F)F (configuration not stated) | 5% | -2% | 8% | 8% | -8% | -1%
Cc1ccccc1NN=Nc1nc2c([nH]1)c(=O)n(C)c(=O)n2C | -3% | -28% | -16% | 4% | 56µM* | -15%
Cc1ccc(S(=O)(=O)c2c(C)nn(-c3ccccc3)c2OC(=O)c2ccco2)cc1 | 10% | -11% | -18% | -14% | 35µM* | 1%
Cc1c(Cl)cccc1NC(=O)c1ccc(NC(=O)N2CCSc3ncccc32)cc1 | / | 7%[15.4 µM] | / | / | 3% | /
CCCCN(CCCC)CCCNC(=O)c1ccc2nc(N3CCCCC3)sc2c1 | / | -9% | / | / | 28µM* | /
CC1CCC(C(C)C)C2=C1C(C#N)(C#N)C(C#N)(C#N)C(c1ccccc1)N2 (configuration not stated) | 18% | -19% | 0% | 9% | 5µM* | -23%
CC(NC(=O)c1noc2c1CCCC2)c1ccccc1 (configuration not stated) | -3% | -6% | 35µM* | 8% | 7% | -4%
C=C1C(=O)OC2CC(C)C3C=CC(=O)C3(C)C(O)C12 (configuration not stated) | / | -12% | -5% | / | / | /
O=C(CSC1=N/C(=C/c2ccco2)C(=O)N1c1ccc(OC(F)F)cc1)NC1CCS(=O)(=O)C1 (configuration not stated) | / | 0% | 1% | -1% | 40µM* | -3%
C[N+](C)(C)C(C1=CCCC1=O)c1ccccc1 (configuration not stated) | -10% | / | / | / | / | /
O=C(CCN1CCN(c2ccc([N+](=O)[O-])cc2)CC1)c1ccc(Cl)cc1 | 6% | -4% | ? | -1% | ? | -6%
CN(Cc1ccccc1)C(=O)c1c[nH]c2ccc(S(=O)(=O)Nc3ccccc3F)cc2c1=O | / | 2% | / | / | -15% | /
O=[N+]([O-])c1nn(-c2ccc3c(c2)OCCO3)n(O)c1=Nc1ccc(Cl)cc1 | -9% | -2% | -9% | 12% | 35µM* | -3%
CN1/C(=C\C=C\C2=[N+](C)c3ccc4ccccc4c3C2(C)C)C(C)(C)c2ccccc21 | -127% | / | / | -31% | -3% | 14µM*
O=C1N=c2ccccc2=C1c1c(O)n(-c2cccc(F)c2)[nH]c1=O | 12% | ? | 5% | -27% | 22µM* | -14%
O=C(Nc1ccc(F)cc1F)C1CCN(S(=O)(=O)c2ccc3[nH]c(=O)ccc3c2)CC1 | / | -7% | / | / | 5% | /
